SMILES strings stand for the structures. Screen size: about 290,000 compounds; about 3,000 (1%) were called active. This is one part of a sample in which actives are shown more often than they occur. Values without a mark were called inactive. Rule as the data show it: active = inhibition mostly above about 36% (no sharp cut-off); inactive = mostly below about 34%.

This experiment can be described thus: inhibition of NOD1-driven NF-kB reporter – cell-based, luminescence, uHTS, primary screen (AID 1578).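 Also: HEK-293T reporter cells stimulated with the NOD1 agonist gamma-tri-DAP.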 To be noted: NOD1-driven NF-kB luciferase reporter cells, at 4 µM, stronger effect = higher value. A general note: In a reporter assay the amount or activity of a reporter protein is the signal.
The inhibition is the change of the read-out against control, counted positive when it falls. In the case of `COc1ccc(N/N=C(/N=Nc2nc(C)cc(=O)[nH]2)c2ccccc2)cc1`, the inhibition was 11.2%. For the molecule `N#Cc1cccc(-n2c(-c3ccccc3)nnc2-c2ccccc2)c1C#N`, the inhibition is 11.5%. With `CCN(CC)C(=O)Oc1ccc2ccccc2c1Br`, the inhibition was -53.4%.

As to `CC(C)(C)n1cc(S(=O)(=O)c2ccccc2)[nH]c1=O`, the inhibition is -26.3%.

`O=C(CN(C(=O)CNS(=O)(=O)c1ccccc1)c1ccc2c(c1)OCCO2)NC1CCCCC1`: the inhibition is -17.9%. For `CC1CCCC(C)N1C(=O)Cn1nnc(-c2ccc([N+](=O)[O-])cc2)n1` (configuration not stated), the inhibition was -36.1%. In the case of `O=c1c2c(nc3cc(-c4ccccc4)[nH]n13)CCC2`, the inhibition is -31.8%. With `CC(O)c1nc2ccccc2n1CC(=O)N1CCN(c2ccccc2)CC1` (configuration not stated), the inhibition was -27.8%.

As to `O=C(O)CSCC(=O)NCc1csc2ccc(Cl)cc12`, the inhibition is 0.3%. The figure for `O=C(CCCCCN1C(=O)CCC1=O)NCc1ccccc1` is -1.8%; for `CN(C)c1oc(/C=C/c2cccs2)nc1S(=O)(=O)c1ccccc1` it is 32.1%. As to `COc1cccc(-n2nnc3c(=O)n(CC(=O)N4CCCCC4)cnc32)c1`, the inhibition is -13.7%.

On to `CC(C)C(=O)Nc1cccc(C(=O)Nc2ccccc2C(=O)O)c1`, for which the inhibition was -0.4%.

As for `COC(=O)c1ccc(NC(=O)CNC(=O)C2CCCCC2)cc1`, the inhibition is -20.7%. Consider `Cn1nnnc1SCC(=O)Nc1nc(-c2ccc(F)c(F)c2)cs1`, for which the inhibition is -20.9%. `CCc1ccc(N2CN=c3s/c(=C\c4ccccc4)c(=O)n3C2)cc1`: the inhibition is -13%.

In the case of `COc1ccc(/C=N/NC(=O)CCn2nnc3ccccc32)cc1`, the inhibition is -3.7%. For the molecule `N#Cc1c(C(F)(F)F)cc(-c2ccc(F)cc2)[nH]c1=O`, the inhibition is -17.2%. Consider `Cc1cc(-c2nc3cccnc3s2)ccc1NS(=O)(=O)c1ccc2c(c1)OCCO2`, for which the inhibition was -4%. The figure for `CCCCc1c(C)c(C#N)c2nc3ccccc3n2c1NCCN(C)C` is -4.5%; for `COc1cccc2c(Nc3ccccc3C)cc(C)nc12` it is 6.4%. The figure for `COc1ccc(N2CCN(Cc3cc4c(cc3Br)OCCO4)CC2)cc1` is -11.3%; for `CC(=O)Nc1ccc(S(=O)(=O)N2CCC(C(=O)NCCC(=O)Nc3ccccc3)CC2)cc1` it is -17.6%. Turning to `Cc1nn(C)cc1/C=C/C(=O)c1ccccc1`, the inhibition was -44.5%. Consider `COc1ccc(C(=O)Nc2cc(-c3nn4c(C)nnc4s3)ccc2C)cc1`, for which the inhibition is -18.2%. On to `CCn1c(CNc2ccc(Cl)cc2)nnc1SCC#N`, for which the inhibition was -48.7%.

Consider `CCN(CC)C(=O)CSC(Nc1ccc(F)cc1)=C(C#N)C#N`, for which the inhibition was 4.2%.

For the molecule `CCN(Cc1cc2ccccc2[nH]c1=O)S(=O)(=O)c1ccc(OC)cc1`, the inhibition was -5.3%. As for `Cc1ccc(C(C)C)c(OCCNC(=O)c2ccccc2O)c1`, the inhibition is -22.6%.

Turning to `CC1Cc2ccccc2N1C(=O)CN1CCC(n2nnc3cc(C(F)(F)F)ccc32)CC1` (configuration not stated), the inhibition was 23.9%.

Regarding `Cc1ccc(-c2nn(C)c(=O)c3ccccc23)cc1CNC(=O)Cn1nc(-c2ccccc2)c2ccccc2c1=O`, the inhibition is 12.8%.

On to `COc1cccc(/C=C2\SC(=S)N(CCCC(=O)N3CCCCC3)C2=O)c1`, for which the inhibition is 0%. On to `COc1ccccc1C(=O)Nc1ccc2c(c1)CCCN2C(=O)c1cccs1`, for which the inhibition was -18.3%. For `Cc1cc(C)c(C(=O)NC2CCCc3c2cnn3-c2cccc(C)c2C)o1` (configuration not stated), the inhibition was -10.7%. As to `COc1ccc(Cl)cc1NC(=O)CN1C(=O)NC2(CCCC2)C1=O`, the inhibition was -8.5%. As to `CC(C)N(C)Cc1nnnn1CC(=O)N(C)Cc1cccc(Cl)c1`, the inhibition is -14.1%.

Take `Cc1c(Cc2ccccc2)c(=O)n2c([nH]c3ccccc32)c1C#N`: the inhibition is 90.3% (active). The figure for `COC(=O)c1ccc2nc(-c3cccc(N)c3)cn2c1` is 40.5%.

As to `COC(=O)c1c(C(=O)OC)c(-c2ccc(Cl)c(Cl)c2)n2c1CCC2`, the inhibition was -14.5%. In the case of `CCN1C(=O)C(CC(=O)Nc2ccc(OC)cc2)N(CCCN2CCN(c3ccc(F)cc3)CC2)C1=S` (configuration not stated), the inhibition is -47.7%. `Cc1cc(C(=O)CSc2n[nH]c(-c3ccccc3F)n2)c(C)n1Cc1cccs1`: the inhibition is 29.2%. Turning to `Oc1c(Br)cc(/C=N/NC(=S)NCc2ccco2)cc1Br`, the inhibition is 15%. As to `COC(=O)C1CC(c2ccc(Cl)cc2)=NO1` (configuration not stated), the inhibition was -38.4%.

As for `CCCCCn1ccc(=N)cc1`, the inhibition was 13.1%. As for `CC(=O)c1cnc(Oc2cc(Cl)ccc2Cl)nc1C`, the inhibition is -14.2%. For the molecule `COc1ccc2nc(N3CCCCC3)c(C#N)cc2c1`, the inhibition is -123%.

Regarding `O=S(=O)(Cc1ncc(C(F)(F)F)cc1Cl)c1ccccc1`, the inhibition was 18%. The figure for `CN1c2ccsc2/C(=N/Nc2ccc(F)cc2)CS1(=O)=O` is -1.7%; for `COc1cccc(/C=C/C(=O)c2ccc(NC3=NCCCS3)cc2)c1` it is -44.4%; for `Cc1nnc(N/N=C/C(C)c2ccccc2)[nH]c1=O` (configuration not stated) it is -10%. `O=C(NCc1ccccc1OC(F)(F)F)C1CCC(=O)N(CCc2ccccn2)C1` (configuration not stated): the inhibition is -25.8%. In the case of `CCC(CCC(=O)Nc1nncs1)C(=O)O` (configuration not stated), the inhibition was 0.6%. For `Cc1ccc(N/N=C2\CS(=O)(=O)N(C)c3ccsc32)cc1`, the inhibition is 58.9% (active). `C=CCc1cc(Cl)ccc1OCCNCCOC`: the inhibition was 43.2% (active). The figure for `Cc1cc(C)cc(NS(=O)(=O)c2ccc3[nH]cc(C(=O)N4CCc5ccccc54)c(=O)c3c2)c1` is 3.5%. `N#Cc1nc(COc2ccc(Cl)cc2Cl)oc1N1CCN(c2ccccc2)CC1`: the inhibition was 21.8%. For the molecule `COc1ccc(C(=O)N/N=C/c2ccc(OC)c(COc3ccc(F)cc3F)c2)cc1`, the inhibition was 38.8%.

In the case of `C/C(CCc1ccc2c(c1)OCO2)=N\N=C1\NC(=O)CC(C(=O)Nc2ccc(Cl)cc2)S1` (configuration not stated), the inhibition was 3.3%. Regarding `CN(C(=O)COC(=O)/C=C/c1ccc(C(F)(F)F)cc1)C1CCS(=O)(=O)C1` (configuration not stated), the inhibition is -16.9%. For `CCOC(=O)c1[nH]c(C)c(CN(CCc2ccc(OC)c(OC)c2)C(=O)CCCC(=O)O)c1C`, the inhibition is -27.8%. For the molecule `Nc1cccc(Nc2ncnc3ccccc23)c1`, the inhibition was 3%. For `O=C(COc1ccc(Cl)cc1)Nc1ncc([N+](=O)[O-])s1`, the inhibition was 73.5% (active). With `O=C(CCl)N(c1ccccc1)C1CCS(=O)(=O)C1` (configuration not stated), the inhibition was 93.2% (active). Then `Cc1cccc(Nc2n[nH]c(C)c2[N+](=O)[O-])c1`, with -36.2%; and `Cc1ccc(Nc2c(-c3ccc(C)o3)nc3cnccn23)cc1`, with -9.7%; and `COc1ccccc1C1C(C#N)=C(N)N(c2cccnc2)C2=C1C(=O)CC(C)(C)C2` (configuration not stated), with -21.9%. Regarding `O=C(CCN1CCN(Cc2ccccc2)CC1)Nc1ccccc1Cl`, the inhibition is -19.8%.

For `COc1ccc(O)c(/C=N/NC(=S)Nc2cccc(S(=O)(=O)N(C)C)c2)c1`, the inhibition is -37%. Regarding `CC1CN(S(=O)(=O)c2cccs2)CC(C)O1` (configuration not stated), the inhibition is 34.6% (active). `O=C(Cn1c(=O)[nH]c2ccccc2c1=O)Nc1cccnc1`: the inhibition is -10.3%. In the case of `Cc1ccc(-c2cc3nc(-c4ccc(Br)cc4)cc(N)n3n2)cc1`, the inhibition was -9.8%. Then `CCN1C=C(Cc2ccccc2C)C2=C(C1)C(c1ccccc1C)C(C#N)=C(N)O2` (configuration not stated), with 71.8% (active); and `OC(CNc1ncnc2sccc12)c1ccccc1` (configuration not stated), with -2.4%. Take `Cc1cccc(NC(=O)CSc2nccn2Cc2ccco2)c1C`: the inhibition was -19.3%. Consider `CC(CC(=O)N(C)C1CCCCC1)S(=O)(=O)c1ccc2c(c1)NC(=O)CO2` (configuration not stated), for which the inhibition is -10.5%.

Take `CCOC(=O)C1(Cc2ccccc2)CCN(Cc2ccc(C)s2)CC1`: the inhibition is -14.9%. Take `N#CC(C#N)=C1C=CC=CN1/C(=C\c1ccco1)C(=O)c1ccc(Cl)cc1`: the inhibition is 104% (active). Then `CCN(CC)C(=O)c1oc2ccc(S(=O)(=O)N3CCCCCC3)cc2c1C`, with 20.9%; and `Nc1cc(-c2ccc(Br)cc2)nc2cc(-c3ccccc3)nn12`, with -10.5%.

As to `Cc1nnc(NC(=O)Nc2cccc(Cl)c2)s1`, the inhibition was -14.6%. As to `CC(C)Cn1c(SCC(=O)N2CCCc3ccccc32)nc2ccccc2c1=O`, the inhibition was -2.1%.

Consider `CC1CCN(c2nc(-c3ccccc3)c(C#N)c(=O)[nH]2)CC1`, for which the inhibition is 34.5%. For `OCCN(CC#CCC(O)(c1ccccc1)C1CCCC1)CCO` (configuration not stated), the inhibition was -2%.

As for `Nc1c(-c2ccccc2)c(CSc2nc3ccccc3[nH]2)nn1-c1ccc(Cl)cc1`, the inhibition is 70.5%. Turning to `C[n+]1c2n(c3ccccc31)N=C(c1ccc(-c3ccccc3)cc1)CS2`, the inhibition was 43.5%. Regarding `CCC(=O)Nc1nc2c(s1)COc1ccccc1-2`, the inhibition is 8.2%. Take `CCc1cccc(C)c1NC(=O)C(c1ccccc1)N1CCC1=O` (configuration not stated): the inhibition was -22.7%.

On to `Oc1ccc(-c2nc3c4c(ncn3n2)-c2ccccc2CC42CCCC2)cc1`, for which the inhibition was 99.8% (active). For `Cc1ccc(Nc2n[nH]c(C)c2[N+](=O)[O-])cc1`, the inhibition is -38.4%. Consider `Cc1ccc([N+](=O)[O-])cc1NC(=O)CN(C1CCCCC1)S(=O)(=O)c1ccc(Cl)cc1`, for which the inhibition was -5%.

In the case of `Cc1ccc(/C=N/Nc2cccc(C(=O)O)c2)s1`, the inhibition was 4.1%. As for `COc1ccc2cc(C(=O)/C=C/c3cc(OC)c(OC)c(OC)c3)ccc2c1`, the inhibition is 52.7%. Take `COc1ccc(NS(=O)(=O)c2ccc3oc(SC)nc3c2)cc1`: the inhibition is -2.9%. With `CCOc1ccc(NC(=O)Nc2cc(OCC(F)(F)F)cc(OCC(F)(F)F)c2)cc1`, the inhibition is -32.9%. For the molecule `COc1ccc(-c2csc3ncnc(N4CCN(c5ccccc5Cl)CC4)c23)cc1`, the inhibition is -4.5%. As for `COc1ccc(CNc2ccc(S(N)(=O)=O)cc2)cc1`, the inhibition was 2.2%. Regarding `COc1cccc2c1cc1c(=O)n(CC(=O)N3CCCCCC3)nc(C)n12`, the inhibition is -16%.
